Activity calls are given as the source filed them. Unless noted, no rule for the calls is given here.

The values that follow come from PubChem BioAssay.

The nature of experiment [1]: resazurin metabolic signal in HepG2 cells – cell-based, resazurin fluorescence, 24 h, PK04 Diversity Set, profiling panel (AID 1172). Also: test concentration not given here. The settings on record: HepG2 viability, higher = more signal.
A short description of experiment [2]: budding yeast growth changes without added modifier – OD600, strain BY4716, 24 h, basal condition, primary screen (AID 1173). The settings on record: S. cerevisiae BY4716 growth, OD600, 24 h; higher = more signal, called active from +8 up or from −8 down.
Experiment [3] can be described thus: viability profiling in MM1S myeloma cells – cell-based, resazurin fluorescence, basal, 24 h, PK04 Diversity Set, profiling panel (AID 1174).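 Also: MM1S multiple myeloma cell line; test concentration not given here.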 The settings on record: higher = more signal, called active from +8 up or from −8 down. On the technique in general: The colour change of resazurin is a common sign of viable cells or microbes.
Experiment [4] has as its target Dihydroorotate dehydrogenase (quinone), mitochondrial (Plasmodium falciparum (isolate 3D7)) (UniProt Q08210). In words: inhibition of P. falciparum DHODH – biochemical, C-terminal His tag, absorbance 600 nm, primary screen (AID 1175).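 Also: recombinant parasite enzyme with a five histidine tag at its C terminus; test concentration not given here.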 As to conditions: PfDHODH enzyme, DCIP absorbance 600 nm; higher = more signal, called active from +8 up or from −8 down.
A short description of experiment [5]: inhibition of PAO1 biofilm formation – strain PAO1, LB-PBS medium, absorbance 600 nm, primary screen (AID 1176). Also: test concentration not given here. The settings on record: P. aeruginosa PAO1 growth/biofilm, A600, 12 h; higher = more signal.
Experiment [6] in a line: growth modulation of vineyard yeast isolate – strain RM11-1a, OD600, basal, 24 h, primary screen (AID 1177).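 Also: cultures grown under basal conditions with no added stressor; test concentration not given here.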 As to conditions: S. cerevisiae RM11-1a growth, OD600, 24 h; higher = more signal, called active from +8 up or from −8 down.
The nature of experiment [7]: growth of efflux-deficient E. coli DRC39 – strain DRC39, OD650, 24 h, E. coli filamentation inducers, primary screen (AID 1178).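 Also: growth measured as culture turbidity by optical density at 650 nm; test concentration not given here.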 The settings on record: E. coli DRC39 acrAB, higher = more signal, called active from +8 up or from −8 down.
Experiment [8] can be described thus: growth of efflux-deficient E. coli DRC39 – strain DRC39, OD650, 48 h, E. coli filamentation inducers, primary screen (AID 1179).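 Also: screen aims at cell division blockers that make cells filament.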 As to conditions: E. coli DRC39 delta-acrAB growth, higher = more signal, called active from +8 up or from −8 down.
Experiment [9] can be described thus: viability profiling in RPMI8226 myeloma cells – cell-based, resazurin fluorescence, basal, 24 h, PK04 Diversity Set, profiling panel (AID 1180).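 Also: RPMI8826 multiple myeloma cell line at 5000 cells per well; test concentration not given here.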 As to conditions: higher = more signal.
The target of experiment [10] is E3 ubiquitin-protein ligase XIAP (Homo sapiens) (UniProt P98170). In words: small molecules binding XIAP protein – biophysical, small-molecule microarray, fluorescence 635 nm, primary screen (AID 1181).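 Also: score merges 667 nm emission and signal to noise over triplicate slides.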 The settings on record: higher = more signal.
E3 ubiquitin-protein ligase XIAP (Homo sapiens), sequence (P98170 whole entry, looked up): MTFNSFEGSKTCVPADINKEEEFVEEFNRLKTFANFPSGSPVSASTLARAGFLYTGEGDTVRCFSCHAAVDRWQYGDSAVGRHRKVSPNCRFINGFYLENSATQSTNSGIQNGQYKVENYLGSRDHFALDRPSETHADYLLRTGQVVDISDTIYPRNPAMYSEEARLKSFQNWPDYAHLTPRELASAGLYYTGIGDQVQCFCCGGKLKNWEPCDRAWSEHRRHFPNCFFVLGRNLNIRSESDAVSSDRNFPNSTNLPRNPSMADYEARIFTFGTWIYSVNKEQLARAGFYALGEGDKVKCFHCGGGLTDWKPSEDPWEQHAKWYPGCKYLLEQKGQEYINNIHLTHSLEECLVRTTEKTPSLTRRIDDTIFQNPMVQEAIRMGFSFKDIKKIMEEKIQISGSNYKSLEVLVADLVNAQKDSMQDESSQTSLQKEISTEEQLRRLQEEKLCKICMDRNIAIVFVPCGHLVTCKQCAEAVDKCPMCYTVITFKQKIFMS

Dihydroorotate dehydrogenase (quinone), mitochondrial (Plasmodium falciparum (isolate 3D7)), sequence (Q08210 whole entry, looked up): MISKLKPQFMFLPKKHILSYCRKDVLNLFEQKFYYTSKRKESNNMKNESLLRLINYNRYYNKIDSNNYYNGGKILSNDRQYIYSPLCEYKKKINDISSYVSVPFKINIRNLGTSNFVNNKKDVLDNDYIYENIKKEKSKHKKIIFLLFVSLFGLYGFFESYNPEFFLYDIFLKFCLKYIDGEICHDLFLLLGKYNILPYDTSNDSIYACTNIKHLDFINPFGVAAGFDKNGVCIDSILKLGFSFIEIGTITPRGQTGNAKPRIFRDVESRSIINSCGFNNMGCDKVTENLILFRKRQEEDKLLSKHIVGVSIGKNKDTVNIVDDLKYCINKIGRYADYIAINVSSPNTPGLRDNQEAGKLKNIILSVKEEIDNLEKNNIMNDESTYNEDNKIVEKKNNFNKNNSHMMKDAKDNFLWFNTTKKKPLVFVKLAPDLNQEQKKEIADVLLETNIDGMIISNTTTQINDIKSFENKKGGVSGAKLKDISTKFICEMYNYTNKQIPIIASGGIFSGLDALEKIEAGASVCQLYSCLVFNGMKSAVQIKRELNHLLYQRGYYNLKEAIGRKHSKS

For the compound `COc1cc2c(cc1OC)CN(C(=O)[C@H]1[C@@H]3C(=O)O[C@@H](c4ccccc4)[C@@H](c4ccccc4)N3[C@@H](c3ccccc3OCCO)[C@]13C(=O)Nc1ccc(C#CC4(O)CCCCCC4)cc13)CC2`, the z-score was 0.714 in experiment [1]; 0.0302 (inactive) in experiment [2]; -0.492 (inactive) in experiment [3]; 2.63 (inactive) in experiment [5]; 2.15 (inactive) in experiment [6]; 0.667 (inactive) in [7]. Also, the figures for the z-score in experiment [8] and in experiment [9] were 1.61 (inactive) and 0.248, respectively. The composite z-score in [4] was 0.682 (inactive); in experiment [10], -0.12.

`COc1ccc([Si](C)(C)[C@H]2[C@H](CC(=O)N(CCO)Cc3ccccc3)O[C@@]3(C(=O)N(C)c4ccccc43)[C@@H]2C)cc1`: the z-score was 0.514 in experiment [1]; -1.42 (inactive) in experiment [2]; -0.0262 (inactive) in experiment [3]; 0.72 (inactive) in experiment [5]; 0.11 (inactive) in experiment [6]; 0.681 (inactive) in experiment [7]. Moreover, the values for the z-score in experiment [8] and in experiment [9] were 0.455 (inactive) and 0.216, respectively. In addition, the composite z-score was -0.0113 (inactive) in experiment [4] and 0.001 in experiment [10].

Consider `Cc1ccc(S[C@]2(C(=O)NC(C)C)CC(=O)N(C3Cc4ccccc4C3)[C@@H]2c2ccc(CO)cc2)cc1`, for which the z-score in [1] is 0.0858; in [2] it was -0.0445 (inactive); in [3], 0.48 (inactive); in experiment [5], 0.229 (inactive); in experiment [6], -0.792 (inactive); in experiment [7] it was -0.127 (inactive). Further, the z-score in experiment [8] was -0.768 (inactive); in experiment [9] it was 0.33. The composite z-score is -0.335 (inactive) in experiment [4] and 0.0181 in [10].

With `COCCCNC(=O)[C@@H]1c2ccccc2C(=O)N(CC23CC4CC(CC(C4)C2)C3)[C@H]1c1ccc(CO)cc1`, the z-score in [1] was 0.172; in [2] it was -0.323 (inactive); in experiment [3], -0.104 (inactive); in experiment [5] it was 0.87 (inactive); in [6] it was 0.208 (inactive); in [7], 0.0488 (inactive). Further, the values for the z-score in experiment [8] and in [9] were -0.543 (inactive) and 0.0917, respectively. Moreover, the composite z-score is 0.297 (inactive) in experiment [4] and 0.03 in experiment [10].

As for `COc1ccc(C(O)C2C=CC3C(=O)N(C)C(=O)C3N2N2CCCCC2)cc1OCc1ccccc1` (stereo not given), the z-score in experiment [1] is 1.06; in [2], -1.21 (inactive); in experiment [3] it was 0.0046 (inactive); in experiment [5], 0.779 (inactive); in experiment [6], 1.26 (inactive); in [7] it was -0.738 (inactive). The z-score in experiment [8] was -0.811 (inactive); in experiment [9], -2.38. In addition, the composite z-score in [4] was 1.05 (inactive); in experiment [10], -0.0937.

For `COc1ccc([Si](C)(C)[C@@H]2[C@@H](CCO)O[C@]3(C(=O)N(Cc4ccc(NC(=O)[C@H](C)O)cc4)c4ccccc43)[C@H]2C)cc1`, the z-score in experiment [1] is -1.84; in [2], -0.177 (inactive); in [3], -6.71 (inactive); in experiment [5], -0.717 (inactive); in [6] it was 3.7 (inactive); in [7], 1.26 (inactive). In addition, the values for the z-score in experiment [8] and in experiment [9] were 0.335 (inactive) and -5.69, respectively. The composite z-score was -1.07 (inactive) in experiment [4] and -0.0497 in experiment [10].

On to `O=C/C=C/c1ccccc1Cl`, for which the z-score is 0.965 in experiment [1]; -7.23 (inactive) in experiment [2]; 0.413 (inactive) in experiment [3]; -0.227 (inactive) in experiment [5]; -1.17 (inactive) in experiment [6]; 0.834 (inactive) in [7]. Further, the values for the z-score in [8] and in experiment [9] were 0.496 (inactive) and 2.16, respectively. For the same compound, the values for the composite z-score in [4] and in experiment [10] were -0.516 (inactive) and -0.0393, respectively.

On to `C[C@H]1C2[C@H](Cc3ccccc3)NC(=O)[C@]23C(=O)N[C@H](Cc2ccccc2)C(=O)N[C@@H](Cc2ccccc2)C(=O)NC/C=C\C/C=C/C3[C@@H]2O[C@]12C` (stereo not given in full), for which the z-score in experiment [1] was -0.204; in [2] it was -1.79 (inactive); in experiment [3], 1.03 (inactive); in experiment [5], -0.234 (inactive); in experiment [6] it was -0.617 (inactive); in experiment [7], 1.73 (inactive). Further, the z-score is 0.9 (inactive) in experiment [8] and 0.724 in experiment [9]. Besides, the figures for the composite z-score in [4] and in experiment [10] were -0.427 (inactive) and 0.306, respectively.

On to `O=C1O[C@H](c2ccccc2)[C@H](c2ccccc2)N2[C@H]1[C@@H](C(=O)Nc1nc3ccccc3s1)[C@]1(C(=O)Nc3ccc(C#CC4=CCCCC4)cc31)[C@H]2c1ccccc1OCCO`, for which the z-score in [1] was 0.111; in [2] it was 1.86 (inactive); in experiment [3] it was -0.912 (inactive); in [5], 2.73 (inactive); in [6], 2.71 (inactive); in experiment [7], -1.27 (inactive). The figures for the z-score in experiment [8] and in [9] were -1.24 (inactive) and -0.711, respectively. The composite z-score was 0.835 (inactive) in [4] and 0.0705 in experiment [10].

Consider `CCOC(=O)C1=CC[C@@H](c2ccc(-c3ccc(OCc4ccccc4)cc3)c(OC)c2)N(S(=O)(=O)c2ccc(C)cc2)[C@H]1c1ccccc1`, for which the z-score in experiment [1] was 0.899; in [2] it was 0.0553 (inactive); in experiment [3], 0.25 (inactive); in experiment [5] it was 0.325 (inactive); in experiment [6], -0.0764 (inactive); in experiment [7] it was 0.263 (inactive). The values for the z-score in experiment [8] and in [9] were 1.3 (inactive) and 0.894, respectively. For the same compound, the composite z-score in experiment [4] is 0.917 (inactive); in experiment [10], -0.02.

Turning to `O=C1C[C@@](C(=O)NCCN2CCOCC2)(c2ccc([N+](=O)[O-])cc2)[C@@H](c2ccc(CO)cc2)N1C1CCCCC1`, the z-score is -0.0886 in [1]; -0.359 (inactive) in experiment [2]; 0.836 (inactive) in experiment [3]; 0.292 (inactive) in experiment [5]; -0.206 (inactive) in [6]; 0.497 (inactive) in experiment [7]. Further, the figures for the z-score in [8] and in [9] were 0.274 (inactive) and 0.906, respectively. Also, the composite z-score in experiment [4] was 0.231 (inactive); in experiment [10] it was -0.142.

For `CCCC=C(CCC)[C@@H](NS(=O)(=O)c1cccc(C(F)(F)F)c1)c1ccc(C(=O)OC)cc1`, the z-score was 1.18 in experiment [1]; 0.661 (inactive) in [2]; 0.179 (inactive) in experiment [3]; -0.94 (inactive) in [5]; -0.279 (inactive) in experiment [6]; -0.0305 (inactive) in [7]. Besides, the z-score in experiment [8] is -0.0262 (inactive); in experiment [9], -0.16. The composite z-score in experiment [4] is -0.237 (inactive); in experiment [10], 0.0506.

On to `COc1ccc([Si](C)(C)[C@@H]2[C@@H](CCO)O[C@]3(C(=O)N(Cc4ccccc4)c4ccccc43)[C@H]2C)cc1`, for which the z-score in [1] is -1; in experiment [2] it was 0.212 (inactive); in experiment [3] it was -0.604 (inactive); in [5] it was 0.13 (inactive); in experiment [6] it was 0.347 (inactive); in experiment [7], 0.916 (inactive). Further, the z-score in experiment [8] was -0.326 (inactive); in experiment [9] it was -0.372. The composite z-score is 0.825 (inactive) in experiment [4] and -0.232 in experiment [10].
